Tested on: VDR:RXRa (NR concentration 270 nM, RXRa partner concentration 90 nM)
Assay: PBM binding z-score (relative to random genomic background probes); higher = stronger binding; sequences stand for … in GC…GCGATTGACAGCGTAGAATGAAGG
Description: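 Protein-binding microarray (Agilent 4x180K custom design, double-stranded 60-nt probes: 5' GC cap, 34-nt variable region, 24-nt constant primer region; full probe sequence given). Purified or IVT nuclear receptor:RXRα heterodimers (3:1 NR:RXRα, mostly 270:90 nM) or homodimers were incubated for 1 h in PBS with 2% milk and no ligand, then detected with Alexa488 antibodies. Fluorescence from o1-orientation probes (~5 replicates averaged) was converted to z-scores against 500 random hg19 background probes. Variable regions are seed direct-repeat (DR0–DR5) sites, all their single-nucleotide variants and half-site ablations.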

Sequence	PBM binding z-score
CCGACTGGGGCAGAAAGGTTACCATGCCATCCGG	0.756
TCTATTAGTAGAAGGGCAACCGACGAGTCCGTTT	0.796
CCTACTGGGCCAAGGTCATTGAACAGTCAAAGCA	3.39
GGAACGAGGGCCAGTTGATAGCAGAGTTTGATGG	-0.702
CGTCAAAGTTCAACTAAGGTAACGTAGAGCACGC	4.59
ACTATTAGTTGACTTAGGGCAGCCGATACGACGC	0.0476
ACTTACGGGTCAACGAGGTTTTAGCACGCGTATA	6.69
ATCGAGAGGTCGAAGGTGAGTATACCCACCCGAA	2.42
CCATACAGGTGAGAAGGTAACTCAGCCTCGATTA	0.121
CAGCCTAGGTCAGGGCCAGTATGGGAGGAACGTT	-0.0336
CCTCGGAGGACAGAAGGTCAGAGCTGTCCGCTTT	1.02
TCGAGTAGGTTAGGAGCATTCAGAATGGCGTCGA	-0.474
TCTAGTAGATCAAGCAGGTTAAGAAAGCCTGAGT	0.576
AGTCAAAGTTCAATAGGTAACGTAAGATTCAGCT	3.71
AGTCAAAGTCCACTAGGTAACGTAAGATTCAGCT	-0.0687
CCTACTGGGCCATTCAGATGTCATTGATCATATG	-0.54
GCGACTGGTGCAAAGCAGGTTACCATAAGGTTGG	-0.134
CCTAGTTGGTGAAGGTCACACACGCTATAGGTAC	3.4
ATACCAAGGTGATCGTGAGGTCGTTGTTACTAAC	3.18
ACTCGGAGGACAAAGGTCAGACCTACGCCAGTGA	3.52

Sequence	PBM binding z-score
TCTTGTAGATCAGCAGGTTTAGAAAGCTGGCCAA	0.532
GCTCGGAGCACAAGGTCAGAGCTTTGTCCGTAGA	1.2
GCTCGGAGGGCAAGGTCAGAGCTTTGTCCGTAGA	1.72
ATCTCTAGGTTACAAGTTCAGTGAAAGAGAGGAC	2.7
AGAAAGAGGTTAAGATCAGGGAAACAGAATACAT	1.25
CATCAAAGTTCAACTAAGGTAACGTAAAGCACGC	4.98
CAAACTAGGTCACCGGAAGGTCGAAGTCCGCATG	4.47
CAAACTAGGGCACAGAGGTCAAAGTCCGTGCGTA	6.64
TCTTGTAGATCACTAGAGGTTAAGAAAGTGCGCT	2.06
GCAGACAGGTGAAACGCGGGTAACTCAGGGTGGC	-0.339
CCTACTGGGCCACGAAAGGTCATTGAATCAGTGA	4.14
TTACCAAGGTGAGCTGAGGTCGTCGATCCAACTC	3.49
CCGACTGGGGCAGAAAGGTTACGATACCATCCGG	1.2
CGACCTAGGTCAAGGACAGTGAATCTCCGCACGC	1.96
GCGACTGGGGCAAAGCAGGTTCCCATAAGGTTGG	-0.543
CCTTACGGCTCAAGGTTATAGCACGGGTGGTACG	0.122
CCTGCTACGTCATGGTCAGCTAATCTACAGTATG	-0.408
CGGACTGGGGCAGAAAGGTTACCATACCATCCGG	1.33
TCCTATAGGTAAACAGGTGAAAGTCCGTAAGTTA	0.775
ACTATTAGTTGAGACGAGGGCAACCGATAGGTTG	0.889
